# Whole data set: some 35,000 sequences, median “fluorescence intensity (a.u.)” near 10,000, cut for the highest 2% near 52,000. Shown is part of a subset that was picked to be rich in the highest values.
# Molecular target: T1, OsWOX13 (Oryza sativa, UniProt Q5QMM3 1-267)
# T1 sequence: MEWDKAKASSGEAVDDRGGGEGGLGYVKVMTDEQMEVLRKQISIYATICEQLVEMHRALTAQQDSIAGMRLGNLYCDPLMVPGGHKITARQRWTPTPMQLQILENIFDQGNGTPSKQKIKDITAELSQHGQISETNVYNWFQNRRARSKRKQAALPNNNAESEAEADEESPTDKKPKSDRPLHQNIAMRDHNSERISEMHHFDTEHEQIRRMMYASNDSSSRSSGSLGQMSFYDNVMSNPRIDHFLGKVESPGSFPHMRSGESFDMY
# Experiment: protein-binding microarray (RPBM); PBS, 2% BSA, 51.3 ng/ul salmon testes DNA, 50 uM zinc acetate, 200 nM TF, 25 C, 1 h; high values mean tight binding
# Conditions: protein: recombinant; tags: N-terminal polyhistidine and DsRed monomer fusion (pET32a); label: CyDye5-dUTP incorporated in the synthesized complementary strand; 3' TTTTT single-stranded linker to array surface; dsDNA, one strand shown
# Outline: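 The binding signal for each feature is its fluorescence intensity in arbitrary units. An Axon 4000B scanner was used to read a custom Agilent array that had been made double-stranded with Cy5-dUTP primer extension, blocked with 2% BSA, incubated at 25 °C for 1 h with 200 nM protein in PBS, 2% BSA, salmon testes DNA and 50 µM zinc acetate, and washed. The protein was an N-terminal polyhistidine–DsRed transcription factor fusion from E. coli BL21-CodonPlus, purified on Ni–NTA.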
row,Sequence,binding signal
1,TGTTACATATAATGAAATTAATTTGGTATTGTAGATGTTGCGGAGTCACCTAGTGCAG,13600 fluorescence intensity (a.u.)
2,TCCATAATTAGCAGCTGATTACTGTAGTATTACTGTAGCACGGAGTCACCTAGTGCAG,60800 fluorescence intensity (a.u.)
3,TAATAGATAGATAGATAGATAGATAGATTAGTAATTTAGACGGAGTCACCTAGTGCAG,30600 fluorescence intensity (a.u.)
4,TCTGTCTGATTTGTAATCTTTTCCCTTGGCTTTGAGCGTGCGGAGTCACCTAGTGCAG,29400 fluorescence intensity (a.u.)
5,AAAATTTGTCAATAAATATATAGGCAGTCCCGGTCCGTTCCGGAGTCACCTAGTGCAG,4490 fluorescence intensity (a.u.)
6,GACTCTATCTAGAAATTAAATTTAATCAACACATGTAAGTCGGAGTCACCTAGTGCAG,12800 fluorescence intensity (a.u.)
7,TGCATTAATTATTGGAGAGTGCGGTCTCCTCTCCTCCCTCCGGAGTCACCTAGTGCAG,23200 fluorescence intensity (a.u.)
8,TTGATTGGGAGGAAGCCAAGAAGAAGTCAAGAACTGCCCACGGAGTCACCTAGTGCAG,31900 fluorescence intensity (a.u.)
9,AATATACTTAATTACCTCTATTAGTTAATATACTTAACACCGGAGTCACCTAGTGCAG,12000 fluorescence intensity (a.u.)
10,TAAACCAATTACAATGATTATTTTCAACCGACCACCGATTCGGAGTCACCTAGTGCAG,23300 fluorescence intensity (a.u.)
11,ACACATGATTTGCATGCCAACCTTATTTCTCCTTCACTTTCGGAGTCACCTAGTGCAG,16500 fluorescence intensity (a.u.)
12,TTGCTTTAACTAGCTGCTTAATTATATGTTCTTTGTATTTCGGAGTCACCTAGTGCAG,5230 fluorescence intensity (a.u.)
13,TTATTTGTGGCTTGAAGATTGACAGCTTTTGTTGATTGCTCGGAGTCACCTAGTGCAG,9340 fluorescence intensity (a.u.)
14,GAAGATTGAGCTCTGCAGCAACAACCCAAACACACAAAGCCGGAGTCACCTAGTGCAG,3290 fluorescence intensity (a.u.)
15,GGCGTTAATCACGTGATGGGCATGGATAGTGATTTAGATTCGGAGTCACCTAGTGCAG,13900 fluorescence intensity (a.u.)
16,CCTGGCTGATCGATAATTAATCCGTCCTCGCCGTCGCCATCGGAGTCACCTAGTGCAG,15400 fluorescence intensity (a.u.)
17,TGGGCAGCAGCTTGATTTGATTGCTTCATTTATCAAGTTGCGGAGTCACCTAGTGCAG,13600 fluorescence intensity (a.u.)
18,TATAAATATAATTTATCCAAAGAGCATTTATAAGGACTTCCGGAGTCACCTAGTGCAG,4240 fluorescence intensity (a.u.)
19,TCAAGCTTCTGCAATTTAGTTGATTGATCGAATTAATCAGCGGAGTCACCTAGTGCAG,24600 fluorescence intensity (a.u.)
20,GAACGGAGGATGCTGAGCTCTCTTATGAGGTCTATTTTCCCGGAGTCACCTAGTGCAG,65100 fluorescence intensity (a.u.)
21,GTCACATCATTCTAATTTCAATTAAACTTCAAATTTTGGCCGGAGTCACCTAGTGCAG,12900 fluorescence intensity (a.u.)

row,Sequence,binding signal
1,TTGATTGCCTCAGGTGGTCCGGACACCGTCTCAACATCCACGGAGTCACCTAGTGCAG,17700 fluorescence intensity (a.u.)
2,GCTCCTGATTTGCCTGATCAGATCAACAGATTAGCATGATCGGAGTCACCTAGTGCAG,23600 fluorescence intensity (a.u.)
3,ATTAATCGCTAATTAGGATAATTAATCACTAATTAGTATTCGGAGTCACCTAGTGCAG,43700 fluorescence intensity (a.u.)
4,ATTGAATAATCAAAATTTCAATCTTTGATCGATGAGGTATCGGAGTCACCTAGTGCAG,12100 fluorescence intensity (a.u.)
5,TTCCGGTGATTAGTCAACTGCCACGACCAGATTAATCTACCGGAGTCACCTAGTGCAG,20300 fluorescence intensity (a.u.)
6,TAATAAATTTGACTAGTTATTCAACTTTGACATAAAATCCCGGAGTCACCTAGTGCAG,11500 fluorescence intensity (a.u.)
7,GGCTTAATTGTTGATTAAACATCAGGCTCTTCTTGCATATCGGAGTCACCTAGTGCAG,54900 fluorescence intensity (a.u.)
8,CAATAAATTTGAATAGCAATTGGTATATGTCATATCTGGTCGGAGTCACCTAGTGCAG,14900 fluorescence intensity (a.u.)
9,TTATGATATATTGATCGTAGGATTGGGATTGGGATCCTATCGGAGTCACCTAGTGCAG,15800 fluorescence intensity (a.u.)
10,ATAAACTGGAACAGAAGGCCAGGCGGAAATAAACTGGACACGGAGTCACCTAGTGCAG,6490 fluorescence intensity (a.u.)
11,AAGCAATATAATTGTTTCTCTAATTAGGAGTTATACATGTCGGAGTCACCTAGTGCAG,19000 fluorescence intensity (a.u.)
12,CATGGATAATTTGTTTTGGAGTGACACACTGACACTGATGCGGAGTCACCTAGTGCAG,9780 fluorescence intensity (a.u.)
13,TAATGGTTTTCAGACAAATGGATAATTAAGCTGATAGCGACGGAGTCACCTAGTGCAG,65400 fluorescence intensity (a.u.)
14,CATCTAATTTAAATTTAAATGTTTTAAAAGATAGAGACGTCGGAGTCACCTAGTGCAG,52400 fluorescence intensity (a.u.)
15,CTACAAAATTAAGCTGATAGCAACATCATTCACACATGGACGGAGTCACCTAGTGCAG,4120 fluorescence intensity (a.u.)
16,ACTTAATTAATTACGTGTTAATGGACTGCTCCGTTTTCCGCGGAGTCACCTAGTGCAG,65500 fluorescence intensity (a.u.)
17,TCTTTGTCAATCTTGTTTGGTTGCTCAAATCTTTTGGTGGCGGAGTCACCTAGTGCAG,7260 fluorescence intensity (a.u.)
18,AACTAAAATTACATATGTAAATTTAGTTGATATGACATGTCGGAGTCACCTAGTGCAG,24600 fluorescence intensity (a.u.)
19,ATGACACATGCCGTTGATTGGTTGACACAGATCGGATTCGCGGAGTCACCTAGTGCAG,46900 fluorescence intensity (a.u.)
20,CGCGTTGATTAATTAGTCAGTTCGTTAACAACCTCGACTACGGAGTCACCTAGTGCAG,53000 fluorescence intensity (a.u.)
21,CTGATTAATTGCCAGTAATTTGATTTCAACCTTACGTGTACGGAGTCACCTAGTGCAG,53000 fluorescence intensity (a.u.)
